According to PMC7862700, “An all-to-all approach to the identification of sequence-specific readers for epigenetic DNA modifications on cytosine”:

Legend:
Test in all cases: DAPPL (digital affinity profiling via proximity ligation, sequencing); 10 mM Tris-HCl pH 7.5, 50 mM NaCl, 1 mM DTT, 4% glycerol, room temperature, 30 min; GST-TFs on glutathione beads, 16-mer random dsDNA library, 0.1% formaldehyde crosslink after washing; high values mean tight binding
FEV = biological target: T1, FEV (Homo sapiens, UniProt Q99581 1-238); conditions: protein: recombinant; tags: N-terminal GST; dsDNA, one strand shown
T1 sequence: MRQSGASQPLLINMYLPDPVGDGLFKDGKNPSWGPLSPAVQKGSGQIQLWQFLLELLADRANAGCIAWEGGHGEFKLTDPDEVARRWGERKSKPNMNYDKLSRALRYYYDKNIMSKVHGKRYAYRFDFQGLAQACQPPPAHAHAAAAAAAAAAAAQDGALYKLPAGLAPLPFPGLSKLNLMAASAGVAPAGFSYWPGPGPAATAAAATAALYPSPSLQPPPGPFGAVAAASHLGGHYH
Summary of the method: (§1)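 Pools of DNA-barcoded human transcription factors, expressed in yeast as GST fusions on glutathione beads and combined with a tag-only sample, were incubated with 200 nmole of a 16-mer random double-stranded DNA library. Incubation took 30 min at room temperature in Tris/NaCl/DTT/glycerol buffer and was followed by washing, 0.1% formaldehyde crosslinking, proximity ligation (BsaI/T4 ligase, 1 h, 37 °C), PCR amplification and sequencing on an Illumina NextSeq500. Binding signal is the ratio of a hexamer's read frequency for a factor to its frequency for the tag-only sample.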

ETV5 = ETV5 (Homo sapiens, UniProt P41161 1-510); conditions: protein: recombinant; tags: N-terminal GST; dsDNA, one strand shown
Summary of the method: as §1

HSF1 = HSF1 (Homo sapiens, UniProt Q00613 1-529); conditions: protein: recombinant; tags: N-terminal GST; chain copies: 3; dsDNA, one strand shown
Summary of the method: as §1

SPIC = biological target: T2, SPIC (Homo sapiens, UniProt Q8N5J4 1-248); conditions: protein: recombinant; tags: N-terminal GST; dsDNA, one strand shown
T2 sequence: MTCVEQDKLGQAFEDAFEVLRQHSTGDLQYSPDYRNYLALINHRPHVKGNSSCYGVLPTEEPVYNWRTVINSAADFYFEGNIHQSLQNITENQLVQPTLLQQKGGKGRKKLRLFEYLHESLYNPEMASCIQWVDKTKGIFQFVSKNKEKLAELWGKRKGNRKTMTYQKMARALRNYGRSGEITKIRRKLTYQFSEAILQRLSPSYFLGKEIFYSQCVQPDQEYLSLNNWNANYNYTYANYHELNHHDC
Summary of the method: as §1

ELF4 = ELF4 (Homo sapiens, UniProt Q99607 1-663); conditions: protein: recombinant; tags: N-terminal GST; dsDNA, one strand shown
Summary of the method: as §1

ELK4 = biological target: T3, ELK4 (Homo sapiens, UniProt P28324-2 1-405); conditions: protein: recombinant; tags: N-terminal GST; dsDNA, one strand shown
T3 sequence: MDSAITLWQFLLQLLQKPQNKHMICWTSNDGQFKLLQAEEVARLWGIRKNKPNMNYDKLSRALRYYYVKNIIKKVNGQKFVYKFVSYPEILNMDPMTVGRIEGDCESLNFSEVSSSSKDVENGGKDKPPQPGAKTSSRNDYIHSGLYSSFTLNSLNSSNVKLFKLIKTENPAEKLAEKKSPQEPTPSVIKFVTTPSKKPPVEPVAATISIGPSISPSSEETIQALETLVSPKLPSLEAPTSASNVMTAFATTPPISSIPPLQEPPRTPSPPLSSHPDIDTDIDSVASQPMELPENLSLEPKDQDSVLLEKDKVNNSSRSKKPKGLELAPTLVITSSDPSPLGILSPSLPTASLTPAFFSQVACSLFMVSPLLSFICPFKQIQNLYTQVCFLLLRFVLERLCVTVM
Summary of the method: as §1

ETV2 = biological target: T4, ETV2 (Homo sapiens, UniProt O00321 1-342); conditions: protein: recombinant; tags: N-terminal GST; dsDNA, one strand shown
T4 sequence: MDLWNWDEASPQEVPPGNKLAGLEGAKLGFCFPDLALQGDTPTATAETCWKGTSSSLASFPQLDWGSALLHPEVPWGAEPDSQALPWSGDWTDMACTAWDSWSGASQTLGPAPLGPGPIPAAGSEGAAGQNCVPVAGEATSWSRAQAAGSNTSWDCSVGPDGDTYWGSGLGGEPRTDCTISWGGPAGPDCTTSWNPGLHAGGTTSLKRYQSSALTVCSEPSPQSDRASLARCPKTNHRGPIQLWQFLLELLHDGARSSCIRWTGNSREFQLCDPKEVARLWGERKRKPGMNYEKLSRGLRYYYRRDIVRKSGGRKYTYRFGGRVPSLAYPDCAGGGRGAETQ
Summary of the method: as §1

ELF3 = biological target: T5, ELF3 (Homo sapiens, UniProt P78545 1-371); conditions: protein: recombinant; tags: N-terminal GST; dsDNA, one strand shown
T5 sequence: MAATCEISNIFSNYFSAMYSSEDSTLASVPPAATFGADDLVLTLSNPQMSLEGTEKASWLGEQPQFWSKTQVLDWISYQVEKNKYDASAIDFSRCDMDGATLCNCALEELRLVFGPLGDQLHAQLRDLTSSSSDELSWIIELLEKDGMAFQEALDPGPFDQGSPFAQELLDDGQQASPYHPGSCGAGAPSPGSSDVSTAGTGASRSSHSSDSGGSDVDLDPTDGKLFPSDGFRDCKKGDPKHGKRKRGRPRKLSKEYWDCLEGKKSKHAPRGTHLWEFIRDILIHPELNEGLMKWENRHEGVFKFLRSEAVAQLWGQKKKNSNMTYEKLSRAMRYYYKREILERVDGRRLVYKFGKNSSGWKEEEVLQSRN
Summary of the method: as §1

CRX = CRX (Homo sapiens, UniProt O43186 1-299); conditions: protein: recombinant; tags: N-terminal GST; dsDNA, one strand shown
Summary of the method: as §1

ETV1 = ETV1 (Homo sapiens, UniProt P50549 1-477); conditions: protein: recombinant; tags: N-terminal GST; dsDNA, one strand shown
Summary of the method: as §1

Sequence of ETV5 (P41161 whole entry): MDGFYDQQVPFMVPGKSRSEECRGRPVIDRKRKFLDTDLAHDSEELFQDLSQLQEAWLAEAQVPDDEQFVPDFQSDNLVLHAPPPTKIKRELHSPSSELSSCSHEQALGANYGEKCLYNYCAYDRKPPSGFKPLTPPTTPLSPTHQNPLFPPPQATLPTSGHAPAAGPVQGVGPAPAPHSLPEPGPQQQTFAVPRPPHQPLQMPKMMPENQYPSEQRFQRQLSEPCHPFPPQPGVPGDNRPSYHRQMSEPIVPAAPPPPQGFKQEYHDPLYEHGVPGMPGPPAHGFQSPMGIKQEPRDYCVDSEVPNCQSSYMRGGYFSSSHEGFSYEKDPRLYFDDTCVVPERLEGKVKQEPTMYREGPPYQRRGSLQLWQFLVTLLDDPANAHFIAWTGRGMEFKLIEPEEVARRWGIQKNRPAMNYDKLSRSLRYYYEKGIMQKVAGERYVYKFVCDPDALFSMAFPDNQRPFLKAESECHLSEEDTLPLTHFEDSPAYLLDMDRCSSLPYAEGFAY
Sequence of HSF1 (Q00613 whole entry): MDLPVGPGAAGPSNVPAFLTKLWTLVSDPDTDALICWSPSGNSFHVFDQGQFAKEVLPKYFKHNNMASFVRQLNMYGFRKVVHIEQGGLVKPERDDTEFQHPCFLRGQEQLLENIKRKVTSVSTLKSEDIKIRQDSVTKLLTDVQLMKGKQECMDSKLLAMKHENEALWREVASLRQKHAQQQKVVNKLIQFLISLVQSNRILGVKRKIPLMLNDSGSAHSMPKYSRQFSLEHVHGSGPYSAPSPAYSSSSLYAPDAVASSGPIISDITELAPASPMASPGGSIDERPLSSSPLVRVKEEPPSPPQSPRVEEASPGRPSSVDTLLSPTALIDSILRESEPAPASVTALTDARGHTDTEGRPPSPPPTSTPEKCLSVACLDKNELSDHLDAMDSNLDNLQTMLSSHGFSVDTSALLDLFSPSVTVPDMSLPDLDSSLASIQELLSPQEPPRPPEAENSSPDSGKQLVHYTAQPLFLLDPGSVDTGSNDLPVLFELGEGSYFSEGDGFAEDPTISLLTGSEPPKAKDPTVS
Sequence of CRX (O43186 whole entry): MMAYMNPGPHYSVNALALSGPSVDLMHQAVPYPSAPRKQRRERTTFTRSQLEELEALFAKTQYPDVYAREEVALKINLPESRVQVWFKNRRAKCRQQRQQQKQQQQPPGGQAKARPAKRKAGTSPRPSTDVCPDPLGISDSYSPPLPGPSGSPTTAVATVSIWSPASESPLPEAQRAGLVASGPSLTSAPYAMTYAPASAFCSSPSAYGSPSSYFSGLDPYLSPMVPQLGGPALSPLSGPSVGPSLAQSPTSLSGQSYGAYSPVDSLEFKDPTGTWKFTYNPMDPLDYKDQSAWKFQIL
Sequence of ETV1 (P50549 whole entry): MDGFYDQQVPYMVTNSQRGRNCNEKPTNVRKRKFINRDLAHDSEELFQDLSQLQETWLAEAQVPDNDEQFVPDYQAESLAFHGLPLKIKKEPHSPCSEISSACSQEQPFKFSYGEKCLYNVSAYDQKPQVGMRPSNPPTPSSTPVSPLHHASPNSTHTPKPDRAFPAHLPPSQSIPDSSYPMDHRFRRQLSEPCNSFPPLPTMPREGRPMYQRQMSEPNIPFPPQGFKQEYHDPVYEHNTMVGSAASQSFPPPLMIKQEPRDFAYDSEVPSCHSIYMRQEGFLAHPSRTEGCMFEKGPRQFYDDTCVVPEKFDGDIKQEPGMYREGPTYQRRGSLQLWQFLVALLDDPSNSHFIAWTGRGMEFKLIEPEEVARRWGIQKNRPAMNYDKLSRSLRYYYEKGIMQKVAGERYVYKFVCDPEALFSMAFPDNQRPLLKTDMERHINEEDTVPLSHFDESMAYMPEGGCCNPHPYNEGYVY
Sequence of ELF4 (Q99607 whole entry): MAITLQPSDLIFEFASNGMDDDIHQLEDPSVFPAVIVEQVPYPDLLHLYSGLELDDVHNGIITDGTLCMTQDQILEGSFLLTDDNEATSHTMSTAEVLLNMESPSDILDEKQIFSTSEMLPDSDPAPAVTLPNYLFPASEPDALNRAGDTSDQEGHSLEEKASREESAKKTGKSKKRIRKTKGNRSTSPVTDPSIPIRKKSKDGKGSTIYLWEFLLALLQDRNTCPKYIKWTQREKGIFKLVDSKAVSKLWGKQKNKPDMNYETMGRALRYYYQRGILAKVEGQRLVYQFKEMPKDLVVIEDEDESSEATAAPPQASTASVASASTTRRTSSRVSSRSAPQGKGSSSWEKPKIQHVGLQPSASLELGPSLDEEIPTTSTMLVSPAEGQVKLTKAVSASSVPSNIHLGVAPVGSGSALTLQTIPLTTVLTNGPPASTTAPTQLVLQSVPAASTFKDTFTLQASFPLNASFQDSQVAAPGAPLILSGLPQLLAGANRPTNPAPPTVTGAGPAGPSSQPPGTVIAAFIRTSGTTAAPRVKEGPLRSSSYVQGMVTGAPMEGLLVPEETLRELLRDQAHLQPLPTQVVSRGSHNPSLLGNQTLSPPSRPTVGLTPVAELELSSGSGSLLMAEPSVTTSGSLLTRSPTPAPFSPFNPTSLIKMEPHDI

## TCCGGT
FEV
  binding signal: 6.6 fold enrichment (6-mer frequency, TF over GST control)
ETV5
  binding signal: 3.98 fold enrichment (6-mer frequency, TF over GST control)
HSF1
  binding signal: 1.09 fold enrichment (6-mer frequency, TF over GST control)
SPIC
  binding signal: 3.59 fold enrichment (6-mer frequency, TF over GST control)
ELF4
  binding signal: 3.32 fold enrichment (6-mer frequency, TF over GST control)
ELK4
  binding signal: 3.14 fold enrichment (6-mer frequency, TF over GST control)
ETV2
  binding signal: 3.65 fold enrichment (6-mer frequency, TF over GST control)
ELF3
  binding signal: 3.41 fold enrichment (6-mer frequency, TF over GST control)
CRX
  binding signal: 1.04 fold enrichment (6-mer frequency, TF over GST control)
ETV1
  binding signal: 3.87 fold enrichment (6-mer frequency, TF over GST control)
